Data as given in PubChem BioAssay.
Active and inactive are the calls of the source.

How the values were obtained:
[1] = binders of probe aFSTL3 on microarray, primary screen, stem cell growth factor project, biochemical, small-molecule microarray, fluorescence 635/667 (AID 1064); conditions: higher = more signal;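 further: measures binding of the biotinylated anti-FSTL3 antibody to printed compounds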
[2] = binders from COS7 lysate, DM2A8 probe, primary screen, torsin A project, cell lysate, small-molecule microarray, fluorescence 635/667 (AID 1065); conditions: higher = more signal, COS7 lysate expressing mutant human TOR1A
[3] = binders of probe aFGF2 on microarray, primary screen, stem cell growth factor project, biochemical, small-molecule microarray, fluorescence 635/667 (AID 1067); conditions: higher = more signal;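 further: measures binding of biotinylated aFGF2 protein to printed compounds on slides; z-score merges feature fluorescence and signal-to-noise across triplicate slides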
[4] = binders of probe aFGF10 on microarray, primary screen, stem cell growth factor project, biochemical, small-molecule microarray, fluorescence 635/667 (AID 1071); conditions: higher = more signal;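 further: score merges 667 nm spot intensity and signal to noise from triplicate slides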
[5] = target: Neurogenic locus notch homolog protein 2 (Homo sapiens) (UniProt Q04721); assay: Notch2 binders on small-molecule microarrays, primary screen, biochemical, small-molecule microarray, 635 nm fluorescence, stem cell growth factors (AID 1073); conditions: Notch2 binding, higher = more signal
[6] = target: Pro-neuregulin-1, membrane-bound isoform (Homo sapiens) (UniProt Q02297); assay: NRG1 binders on small-molecule microarrays, primary screen, psychiatric disease protein project, biochemical, small-molecule microarray, fluorescence 635/667 (AID 1075); conditions: NRG1 binding, 635 nm fluorescence, higher = more signal;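 further: score combines 667 nm spot fluorescence with signal to noise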
[7] = system: Neuregulin-1 EGF-like domain; assay: binders of neuregulin-1 EGF-like domain, primary screen, biochemical, small-molecule microarray, 635 nm fluorescence (AID 1081); conditions: small-molecule microarray binding, higher = more signal;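 further: binding of the protein to compounds printed on small-molecule microarray slides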
[8] = FRG1 promoter luciferase signal modulators, primary screen, FRG1 inhibition for FSHD, cell-based, C2C12 myotubes, firefly/Renilla luciferase, luminescence (AID 1084); conditions: higher = more signal, called active from +8 up or from −8 down
[9] = binders of probe aFST on microarray, primary screen, stem cell growth factor project, biochemical, small-molecule microarray, fluorescence 635/667 (AID 1086); conditions: higher = more signal;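 further: score merges 667 nm fluorescence with signal-to-noise of each printed compound spot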
[10] = binders of probe aHhip on microarray, primary screen, stem cell growth factor project, biochemical, small-molecule microarray, fluorescence 635/667 (AID 1087); conditions: higher = more signal;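 further: score merges spot fluorescence at 667nm with spot signal to noise ratio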
[11] = system: PRMT1 (protein arginine N-methyltransferase 1); assay: PRMT1 binders on small-molecule microarrays, primary screen, biochemical, small-molecule microarray, 635 nm fluorescence (AID 1088); conditions: small-molecule microarray binding, higher = more signal;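 further: binding of Prmt1 protein to compounds spotted on small-molecule microarray slides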
[12] = yeast growth modulation, basal conditions, primary screen, YJM789 clinical isolate, OD600, 24 h (AID 1089);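 further: growth of clinical yeast isolate S. cerevisiae YJM 789 seeded 1000 cells per well; test concentration not given here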; conditions: S. cerevisiae YJM789 growth, higher = more signal, called active from +8 up or from −8 down
[13] = fission yeast growth modulation, primary screen, strain 972, OD600, 24 h, no modulator (AID 1090);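 further: basal condition with compound alone and no growth modifier present; test concentration not given here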; conditions: S. pombe 972 growth, higher = more signal, called active from +8 up or from −8 down
[14] = S. cerevisiae growth modulation with rapamycin, primary screen, strain BY4716, OD600, 96 h (AID 1091); conditions: higher = more signal, called active from +8 up or from −8 down; further: test concentration not given here
[15] = target: Torsin-1A-interacting protein 2 (Homo sapiens) (UniProt Q8NFQ8); assay: LULL1 binders on small-molecule microarray, primary screen, cell lysate, human LULL1 lysate, 635/667 nm fluorescence (AID 1092); conditions: hLULL1 lysate binding, 635 nm fluorescence, higher = more signal;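 further: probe is lysate of COS7 cells overexpressing human LULL1; score merges per-feature 667 nm fluorescence with signal-to-noise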
[16] = E. coli growth modulation, two-sided OD650, primary screen, E. coli filamentation project, strain DRC41, 24 h (AID 1093); conditions: OD650, 24 h, higher = more signal, called active from +8 up or from −8 down;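 further: MC1000 strain lacking acrAB efflux and sulA so SOS filamentation is blocked; test concentration not given here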
[17] = small-molecule microarray binders of probe aLefty2, primary screen, biochemical, biotinylated probe, 635/667 nm fluorescence (AID 1094); conditions: higher = more signal;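 further: score merges spot fluorescence near 667 nm with spot signal-to-noise ratio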
[18] = system: Noggin (protein binding on small-molecule microarray); assay: Noggin binders on small-molecule microarray, primary screen, biochemical, 635/667 nm fluorescence (AID 1095); conditions: 635 nm fluorescence, higher = more signal;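 further: score merges 667 nm feature fluorescence with signal to noise over triplicate slides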
[19] = target: Neurogenic locus notch homolog protein 3 (Homo sapiens) (UniProt Q9UM47); assay: NOTCH3 binders on small-molecule microarray, primary screen, biochemical, 635/667 nm fluorescence (AID 1096); conditions: NOTCH3 binding, 635 nm fluorescence, higher = more signal
[20] = small-molecule microarray binders of probe aEGFR, primary screen, biochemical, biotinylated probe, 635/667 nm fluorescence (AID 1097); conditions: higher = more signal;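 further: probe is a biotinylated anti-EGFR antibody binding compounds printed on slides; score combines fluorescence near 667 nm and signal to noise of each spot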

Chain of Neurogenic locus notch homolog protein 2 (Homo sapiens) (Q04721 whole entry, looked up, canonical isoform): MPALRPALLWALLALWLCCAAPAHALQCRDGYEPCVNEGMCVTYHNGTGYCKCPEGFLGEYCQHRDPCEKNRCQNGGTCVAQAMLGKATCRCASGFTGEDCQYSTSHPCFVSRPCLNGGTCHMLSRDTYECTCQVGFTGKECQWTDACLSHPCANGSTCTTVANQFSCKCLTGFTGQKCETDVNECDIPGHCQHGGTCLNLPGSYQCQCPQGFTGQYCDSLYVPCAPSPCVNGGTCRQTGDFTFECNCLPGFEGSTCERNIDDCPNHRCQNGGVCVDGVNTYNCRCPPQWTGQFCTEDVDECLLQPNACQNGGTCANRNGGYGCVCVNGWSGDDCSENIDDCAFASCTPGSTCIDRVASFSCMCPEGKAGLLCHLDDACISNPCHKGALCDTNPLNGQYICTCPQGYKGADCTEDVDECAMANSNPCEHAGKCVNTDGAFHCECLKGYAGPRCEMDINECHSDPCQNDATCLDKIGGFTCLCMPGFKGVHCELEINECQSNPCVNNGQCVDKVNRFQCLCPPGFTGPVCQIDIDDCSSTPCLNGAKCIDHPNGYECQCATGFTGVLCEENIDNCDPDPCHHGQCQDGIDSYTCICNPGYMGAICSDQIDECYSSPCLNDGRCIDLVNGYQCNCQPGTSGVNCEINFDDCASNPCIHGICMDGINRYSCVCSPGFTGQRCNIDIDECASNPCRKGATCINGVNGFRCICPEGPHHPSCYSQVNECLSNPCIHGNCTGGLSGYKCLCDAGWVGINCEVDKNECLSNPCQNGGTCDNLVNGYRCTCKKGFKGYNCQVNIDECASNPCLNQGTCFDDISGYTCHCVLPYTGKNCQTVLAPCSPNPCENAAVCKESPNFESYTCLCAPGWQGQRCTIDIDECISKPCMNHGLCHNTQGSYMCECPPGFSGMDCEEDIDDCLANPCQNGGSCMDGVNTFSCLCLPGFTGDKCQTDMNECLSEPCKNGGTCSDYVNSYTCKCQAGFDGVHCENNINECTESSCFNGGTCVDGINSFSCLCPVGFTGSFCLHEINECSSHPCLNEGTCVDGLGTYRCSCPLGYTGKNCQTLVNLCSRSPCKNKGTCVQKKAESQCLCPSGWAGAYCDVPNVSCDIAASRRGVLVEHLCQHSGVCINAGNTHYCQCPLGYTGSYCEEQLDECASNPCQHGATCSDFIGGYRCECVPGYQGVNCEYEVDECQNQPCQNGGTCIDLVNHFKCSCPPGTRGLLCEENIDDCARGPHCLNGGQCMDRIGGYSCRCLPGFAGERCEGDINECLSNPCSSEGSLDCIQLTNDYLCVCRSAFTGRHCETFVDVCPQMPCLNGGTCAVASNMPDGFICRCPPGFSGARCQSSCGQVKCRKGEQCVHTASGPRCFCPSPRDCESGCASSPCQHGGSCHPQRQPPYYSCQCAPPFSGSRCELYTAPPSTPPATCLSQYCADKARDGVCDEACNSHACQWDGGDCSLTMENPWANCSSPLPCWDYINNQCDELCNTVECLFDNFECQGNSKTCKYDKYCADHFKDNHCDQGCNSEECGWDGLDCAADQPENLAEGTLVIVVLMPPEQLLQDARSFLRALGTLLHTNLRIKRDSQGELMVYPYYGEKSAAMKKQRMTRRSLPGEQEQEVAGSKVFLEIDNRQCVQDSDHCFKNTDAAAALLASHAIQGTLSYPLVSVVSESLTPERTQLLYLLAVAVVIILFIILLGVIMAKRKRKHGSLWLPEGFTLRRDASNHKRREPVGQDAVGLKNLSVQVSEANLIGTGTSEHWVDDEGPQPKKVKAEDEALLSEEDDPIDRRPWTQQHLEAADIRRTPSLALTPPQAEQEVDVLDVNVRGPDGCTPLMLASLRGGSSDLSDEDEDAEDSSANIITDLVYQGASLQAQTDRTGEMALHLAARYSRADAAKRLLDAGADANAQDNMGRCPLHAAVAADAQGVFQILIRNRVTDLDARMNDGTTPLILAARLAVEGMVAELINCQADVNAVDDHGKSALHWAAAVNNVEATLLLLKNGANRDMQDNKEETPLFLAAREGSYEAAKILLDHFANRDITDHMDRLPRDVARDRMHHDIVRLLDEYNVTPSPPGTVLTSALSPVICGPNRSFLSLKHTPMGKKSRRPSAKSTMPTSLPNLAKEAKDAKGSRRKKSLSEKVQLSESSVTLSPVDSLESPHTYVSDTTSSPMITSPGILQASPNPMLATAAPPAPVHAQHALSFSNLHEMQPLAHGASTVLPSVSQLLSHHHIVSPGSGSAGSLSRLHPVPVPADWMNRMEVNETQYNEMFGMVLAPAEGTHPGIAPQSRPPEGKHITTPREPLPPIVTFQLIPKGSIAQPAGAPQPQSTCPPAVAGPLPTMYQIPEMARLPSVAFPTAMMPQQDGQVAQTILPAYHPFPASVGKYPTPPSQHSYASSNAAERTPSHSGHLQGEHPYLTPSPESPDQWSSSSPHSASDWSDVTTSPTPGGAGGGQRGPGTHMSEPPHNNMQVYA
Chain of Pro-neuregulin-1, membrane-bound isoform (Homo sapiens) (Q02297 whole entry, looked up, the tested form may be a part, canonical isoform): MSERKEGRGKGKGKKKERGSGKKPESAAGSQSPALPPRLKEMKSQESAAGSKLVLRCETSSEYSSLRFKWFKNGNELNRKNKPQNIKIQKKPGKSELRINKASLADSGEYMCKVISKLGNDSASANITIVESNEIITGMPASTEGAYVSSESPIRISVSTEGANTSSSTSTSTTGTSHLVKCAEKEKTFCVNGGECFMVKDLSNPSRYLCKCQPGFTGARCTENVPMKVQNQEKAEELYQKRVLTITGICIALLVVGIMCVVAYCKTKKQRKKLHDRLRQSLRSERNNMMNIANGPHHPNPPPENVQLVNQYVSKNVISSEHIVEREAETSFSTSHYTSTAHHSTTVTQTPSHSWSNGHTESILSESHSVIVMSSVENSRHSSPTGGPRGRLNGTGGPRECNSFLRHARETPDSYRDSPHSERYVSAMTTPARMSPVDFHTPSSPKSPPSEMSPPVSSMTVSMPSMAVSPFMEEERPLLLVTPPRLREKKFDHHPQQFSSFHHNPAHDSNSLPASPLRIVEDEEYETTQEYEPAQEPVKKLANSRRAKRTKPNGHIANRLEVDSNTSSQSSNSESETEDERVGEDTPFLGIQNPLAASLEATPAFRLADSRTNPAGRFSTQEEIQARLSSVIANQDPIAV
Chain of Torsin-1A-interacting protein 2 (Homo sapiens) (Q8NFQ8 whole entry, looked up): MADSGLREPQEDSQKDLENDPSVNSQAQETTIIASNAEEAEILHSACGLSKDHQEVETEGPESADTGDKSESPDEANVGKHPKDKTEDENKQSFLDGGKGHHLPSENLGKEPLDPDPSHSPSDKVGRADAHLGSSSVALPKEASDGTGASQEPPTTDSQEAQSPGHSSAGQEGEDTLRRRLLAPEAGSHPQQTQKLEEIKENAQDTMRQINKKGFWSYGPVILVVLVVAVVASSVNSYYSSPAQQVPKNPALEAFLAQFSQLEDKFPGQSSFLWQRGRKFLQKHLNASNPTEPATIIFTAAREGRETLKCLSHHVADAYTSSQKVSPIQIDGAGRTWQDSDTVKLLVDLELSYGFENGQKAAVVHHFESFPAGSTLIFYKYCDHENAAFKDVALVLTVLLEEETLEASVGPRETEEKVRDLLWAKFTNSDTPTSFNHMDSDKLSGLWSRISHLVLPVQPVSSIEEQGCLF

Structure (SMILES) | composite z-score [1] | composite z-score [2] | composite z-score [3] | composite z-score [4] | composite z-score [5] | composite z-score [6] | composite z-score [7] | z-score [8] | composite z-score [9] | composite z-score [10] | composite z-score [11] | z-score [12] | z-score [13] | z-score [14] | composite z-score [15] | z-score [16] | composite z-score [17] | composite z-score [18] | composite z-score [19] | composite z-score [20]
CC(C)=NOC[C@@H](O)[C@H]1O[C@@H]2OC(C)(C)O[C@@H]2[C@H]1O | -0.732 | 0.97 | 0.197 | 0.502 | 1.09 | 0.233 | 0.457 | -0.476 (inactive) | 0.548 | -0.191 | 0.956 | 0.51 (inactive) | 0.0819 (inactive) | 0.243 (inactive) | 0.178 | 0.132 (inactive) | 0.19 | 0.625 | 0.498 | 0.0727
C[C@@H]1CC[C@H]2C(=O)O[C@@H](COc3ccc(C(C)(C)C)cc3)CN2[C@H]1c1ccc(Br)cc1 | -0.348 | 0.0745 | -0.103 | 0.085 | -0.0477 | 0.101 | -0.4 | 0.732 (inactive) | 0.153 | -0.16 | 0.76 | 0.267 (inactive) | -0.0416 (inactive) | -0.264 (inactive) | 0.456 | 0.113 (inactive) | -0.159 | 0.307 | -0.288 | -0.0326
CON(C)C(=O)c1nnc2c(n1)[nH]c1ccccc12 | -0.262 | 0.668 | -0.165 | 0.494 | 0.448 | 0.0309 | 0.823 | 168 (active) | -0.128 | -0.323 | 0.194 | -0.545 (inactive) | 0.577 (inactive) | -0.298 (inactive) | 0.3 | 0.816 (inactive) | -0.0931 | 0.586 | 0.483 | -0.121
CO[C@@H]1C=CCC(=O)N[C@@H](C)C(=O)OC[C@@H](NS(=O)(=O)c2ccc(C)cc2)[C@H](C)C=CCC(=O)OC[C@H]1C | -0.296 | 0.43 | -0.238 | 0.199 | -0.765 | -0.589 | -0.919 | -1.04 (inactive) | -0.0849 | 0.21 | 0.375 | -0.413 (inactive) | -0.266 (inactive) | -0.411 (inactive) | -1.35 | 0.0927 (inactive) | -0.15 | 0.98 | -0.381 | -0.123
COC(=O)[C@H](Cc1ccccc1)NC(=O)[C@@H](C)CO | 0.503 | 0.482 | -0.0105 | 0.417 | 0.458 | -0.35 | 0.867 | 0.313 (inactive) | 0.53 | -0.0672 | 1.41 | -0.152 (inactive) | -0.187 (inactive) | 0.22 (inactive) | 0.738 | -0.503 (inactive) | 0.0498 | 0.441 | 0.588 | 0.169
CCc1cc2c(nc1CC)CCN(CCC(C)=NOCC[C@@H]1C=C[C@H](OC(C)=O)[C@@H](COC(C)=O)O1)C2 | 0.325 | 1.66 | -0.103 | -0.213 | -0.0544 | -0.0974 | 0.545 | 0.485 (inactive) | 0.851 | 0.0722 | 1.54 | -0.391 (inactive) | 0.591 (inactive) | 0.521 (inactive) | 0.796 | 0.956 (inactive) | 0.251 | 1.21 | 0.546 | 0.0579
